# In all, about 16,000 compounds went through this assay and about 4,000 (25%) were called active. Inconclusive results (about 26%) are left out. Calls come from the whole dose curve; as a rule, active = well fitted curve in the direction sought with a large enough effect; inconclusive = small, poorly fitted or top-dose-only effect, or effect the other way; inactive = no such curve, though single readings can be large or run the other way. Not all results are given here.
# Target: Cytochrome P450 2C9 (Homo sapiens) (UniProt P11712)
# Test: Cytochrome panel assay with activity outcomes
# Settings: recombinant CYP, pro-luciferin dealkylation, luminescence, p450-cyp2c9; series mostly up to 57.1 µM; activity, negative = inhibition: at the top concentration
# % is set by controls: 0 for no effect and ±100 for the full control effect.
# Chain of Cytochrome P450 2C9 (Homo sapiens) (P11712 whole entry, looked up): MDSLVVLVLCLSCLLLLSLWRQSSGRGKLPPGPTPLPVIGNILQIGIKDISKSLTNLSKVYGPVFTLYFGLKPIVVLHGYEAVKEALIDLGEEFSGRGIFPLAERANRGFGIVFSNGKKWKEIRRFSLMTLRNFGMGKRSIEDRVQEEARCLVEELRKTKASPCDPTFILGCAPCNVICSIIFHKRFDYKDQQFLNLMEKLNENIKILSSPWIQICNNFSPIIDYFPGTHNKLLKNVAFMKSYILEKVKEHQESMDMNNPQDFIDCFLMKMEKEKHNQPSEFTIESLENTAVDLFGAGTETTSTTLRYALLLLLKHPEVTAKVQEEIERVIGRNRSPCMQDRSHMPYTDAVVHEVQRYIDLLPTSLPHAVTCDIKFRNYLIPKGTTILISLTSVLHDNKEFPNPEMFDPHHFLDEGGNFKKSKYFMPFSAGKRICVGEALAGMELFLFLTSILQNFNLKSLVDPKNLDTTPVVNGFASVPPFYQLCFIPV
SMILES,"activity, negative = inhibition",AC50
COc1ncc2nc(-c3cccs3)c(=O)n(-c3ccccc3)c2n1,-3.19% (inactive),
O=C(Nc1nnc(C2CC2)s1)C1Cc2ccccc2CN1S(=O)(=O)c1ccccc1F (stereo unspecified),,3.16 µM (active)
CN[C@]1(C)[C@@H]2CC[C@@H](C2)C1(C)C,-5.04% (inactive),
O=C(c1csnn1)N1CCC2(CC1)CN(c1ccncc1)C2,,2.51 µM (active)
Cc1ccc(C)c(S(=O)(=O)N2CCC(c3nc4c(nnn4Cc4ccc(F)cc4)c(=O)[nH]3)CC2)c1,,1.58 µM (active)
O=C(Nc1ccc(C(=O)Nc2ccc(C(=O)Nc3ccc(S(=O)(=O)O)c4cc(S(=O)(=O)O)cc(S(=O)(=O)O)c34)cc2)cc1)Nc1ccc(C(=O)Nc2ccc(C(=O)Nc3ccc(S(=O)(=O)O)c4cc(S(=O)(=O)O)cc(S(=O)(=O)O)c34)cc2)cc1,-1.99% (inactive),
Cc1nonc1NC(=O)OCCN1CCOC1=O,,inactive
C/C(=N\Nc1nnc(C)c(=O)[nH]1)C(=O)O,23.7% (inactive),
CCn1c(SCC(=O)Nc2sc3c(c2C#N)CCC(C(C)(C)C)C3)nnc1-c1ccco1 (stereo unspecified),,8.91 µM (active)
COc1cccc(OC)c1OCCCCN1CCCC1,7.15% (inactive),
CN(C)c1ccc(-c2nccc(NCc3cccs3)n2)cc1,-21.1% [at 2.29 µM] (inactive),
CN(CCc1ccc(Cl)c(Cl)c1)C[C@@H](O)COc1ccc(NS(C)(=O)=O)cc1,,2.51 µM (active)
CCN(CC)c1ccc2cc(C(C)=O)c(=O)oc2c1,15.9% (inactive),
C/C(CCN1CCCCc2nc(C)c(C)cc21)=N\OC[C@@H](C)[C@H](OCc1ccccc1)C(C)C,-7.17% [at 11.4 µM] (inactive),
Cc1ccccc1S(=O)(=O)O[C@@H]1NS(=O)(=O)c2ccccc21,20.8% [at 11.4 µM] (inactive),
O=C(Cc1ccc(Cl)cc1)Nc1cccc(-c2nnc(-c3ccco3)o2)c1,,0.178 µM (active)
CN(Cc1ccco1)c1cc(-c2ccccc2C(F)(F)F)ncn1,9.45% [at 2.29 µM] (inactive),
Cc1ccc(Sc2cc(Cl)nc(N)n2)cc1,-3.63% (inactive),
Fc1ccc(Cn2c(SCc3ccc(F)c(F)c3)nnc2C(F)(F)F)cc1,,15.8 µM (active)

SMILES,"activity, negative = inhibition",AC50
c1ccc(CNc2ccnc(-c3cccnc3)n2)cc1,-12.1% [at 2.29 µM] (inactive),
Cc1cnc(CNc2ncncc2-c2ccc3c(c2)OCO3)cn1,15.7% [at 2.29 µM] (inactive),
O=S(=O)(c1ccccc1)N1CCC2(CCCN(c3cccc(-c4ccccc4)c3)C2)CC1,17.6% (inactive),
CCN(CC)C(=O)C1=C(C)NC(=S)NC1c1cn(-c2ccccc2)nc1-c1ccc(Cl)cc1 (stereo unspecified),-22.4% (inactive),
CC(C)=CCC/C(C)=C/CO/N=C1/C[C@@H](O)[C@@H](O)[C@@H]2[C@@H]3C(=O)N(Cc4ccc5c(c4)OCO5)C(=O)[C@H]3CC[C@H]12,-26.4% [at 11.4 µM] (inactive),
COc1c2c(nc3ccccc13)O[C@@H]([C@@](C)(O)CO)C2,-7.31% (inactive),
C/C(CC/C(C)=N/O)=N/O,-9.93% [at 11.4 µM] (inactive),
Cc1cc(C)n(-c2nnc(C)n2/N=C/c2ccccc2OCc2ccccc2Cl)n1,,8.91 µM (active)
Clc1ccc2c(NCCNc3ccnc4cc(Cl)ccc34)ccnc2c1,-3.79% [at 11.4 µM] (inactive),
CCOC(=O)[C@@]12C[C@@H]1/C(=N/O)c1ccccc1O2,-1.19% (inactive),
O=C1Nc2ccc(F)cc2C12Nc1ccccc1-c1nnc(SCc3ccccc3F)nc1O2 (stereo unspecified),,2 µM (active)
C[C@]1(OC(=O)/C=C\c2ccccc2)C[C@@H](O)[C@@]2(O)C=CO[C@@H](O[C@H]3O[C@@H](CO)[C@@H](O)[C@@H](O)[C@@H]3O)[C@H]21,-8.73% [at 25.6 µM] (inactive),
Cc1cc(NC(=O)c2ccccc2Cl)no1,9.61% (inactive),
N=C1/C(=C\c2ccc(SCc3ccco3)o2)C(=O)N=C2SC=NN12,,0.447 µM (active)
Fc1cccc(/C=N\N=C/c2cccc(F)c2)c1,-17.3% (inactive),
Cn1cccc1C(=O)N1CCC2(CC1)CCN(c1ccc(-c3ccccc3)cc1)CC2,-18.2% (inactive),
COC(=O)C(NC(=O)c1ccc(F)cc1)(Nc1ncc(S(=O)(=O)c2ccc([N+](=O)[O-])cc2)s1)C(F)(F)F (stereo unspecified),,3.55 µM (active)
COc1ccc(O)c(/C=N/NC(=O)c2ccc(OCc3cccc(Br)c3)cc2)c1,-22.4% (inactive),
O=C(c1ccncc1)N1CCC2(CC1)CN(c1ncccn1)C2,-0.965% (inactive),

SMILES,"activity, negative = inhibition",AC50
O=C(O)CCCc1ccc2ccccc2c1,-4.57% [at 11.4 µM] (inactive),
Cc1cccc(-c2noc(-c3cc4ccccc4oc3=O)n2)c1,-11.5% (inactive),
NC(=O)/C(=N\O)c1ccccc1,-1.79% (inactive),
COc1ccccc1N1CCN(C(=O)C(NS(=O)(=O)c2cccs2)c2ccccc2)CC1 (stereo unspecified),,11.2 µM (active)
CN(c1ccccc1)c1ccc(/C=c2\s/c(=C(/C#N)C(=O)C(C)(C)C)n(Cc3ccco3)c2=O)cc1,,3.55 µM (active)
Cc1ccc(C2NC(c3ccc(C)cc3)C(C)C(=NO)C2C)cc1 (stereo unspecified),,6.31 µM (active)
Cc1ccc(/C=N/n2c(-c3cccs3)n[nH]c2=S)cc1,,1.58 µM (active)
CCN(CC)S(=O)(=O)c1cc(C(=O)Nc2ccncc2)ccc1Cl,,0.141 µM (active)
O=C(c1csnn1)N1CCC2(CCCN(Cc3ccccc3)C2)CC1,-6.31% (inactive),
CC(C)CCn1c(Oc2ccccc2Cl)nc2c1c(=O)n(C)c(=O)n2C,,1 µM (active)
CCCOc1ccc(CSC(CC(=O)O)C(=O)O)cc1 (stereo unspecified),-5.81% (inactive),
N#Cc1ccccc1-c1cncnc1NCc1cccnc1,12.7% [at 2.29 µM] (inactive),
CC(C)OCCCN1CN(S(=O)(=O)c2cccc(Cl)c2)c2nc3ccccc3nc21,,2.82 µM (active)
CN(C)c1ncc2nc(-c3cccs3)c(=O)n(CCc3ccccc3)c2n1,-18.9% (inactive),
O=C1c2ccccc2C(=O)c2c1ccc(C(=O)O)c2-c1ccc2ccccc2c1,,1.58 µM (active)
COC(=O)c1c(-n2c(C)cc(C=O)c2C)sc2c1CCCC2,,1.12 µM (active)
CO[C@]1(C2=NCCN2)COc2ccccc2O1,17.2% (inactive),
CCC/C=C(\CCC)C(NS(=O)(=O)c1ccccc1)c1ccc(C(F)(F)F)cc1 (stereo unspecified),,10 µM (active)
